These results are taken from the supplement of paper PMC3842684.

For test [1], the system named is P. falciparum NF54-pfs16-GFP early (I-III) stage gametocytes. The test can be described thus: relative % inhibition of viable gametocyte number; higher = more gametocytocidal. The note with it: stage: early (I-III) gametocyte, incubation 72 h. The essentials:
(§1)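 In 384-well poly-D-lysine imaging plates, NF54 pfs16-GFP gametocytes (magnet-isolated, early I/IIa on day 2 or late on day 8; 10% parasitaemia, 0.1% haematocrit) received compound in duplicate at 5 or 0.5 µM. Plates stood 72 h at 37°C in 5% CO2 and 5% O2, then overnight with MitoTracker Red before confocal imaging, where elongated GFP objects with MitoTracker signal above cut-off counted as viable. Relative inhibition was calculated against vehicle and positive-control wells on the same plate.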

The subject of test [2] is P. falciparum NF54-pfs16-GFP late (IV-V) stage gametocytes. The test is described as above. The note with it: stage: late (IV-V) gametocyte, incubation 72 h. The essentials: as §1

On to `Oc1ccc(C(=C(Cl)Cl)c2ccc(O)cc2)cc1`, for which the relative % inhibition in test [1] (0.5 µM) was -6.22%; in test [1] (5 µM) it was 29.1%; in test [2] (0.5 µM), -1.73%; in test [2] (5 µM), -7.57%.

For the compound `Oc1ccc(Br)cc1CN1CCN(Cc2cccc(F)c2)CC1`, the relative % inhibition in test [1] (0.5 µM) was -1.27%; in test [1] (5 µM), 63.9%; in test [2] (0.5 µM) it was 50.4%; in test [2] (5 µM), 95.9%.

As to `CCCc1cc(O)c2c3c(c(=O)oc2c1)CN(C)CC3`, the relative % inhibition in test [1] (0.5 µM) was 38.5%; in test [1] (5 µM), 91.6%; in test [2] (0.5 µM) it was 38.3%; in test [2] (5 µM), 49.1%.

`O=C(CCc1ccco1)NC1CCN(CC2(c3ccc(Cl)cc3)CCC2)CC1`: the relative % inhibition was -4.87% in test [1] (0.5 µM), 91.7% in test [1] (5 µM), 21.7% in test [2] (0.5 µM) and 82.2% in test [2] (5 µM).

Regarding `COc1cc(CNCCc2ccc(Cl)cc2)cc(OC)c1O`, the relative % inhibition in test [1] (0.5 µM) was 9.61%; in test [1] (5 µM), 87.4%; in test [2] (0.5 µM), -10.8%; in test [2] (5 µM) it was 3.51%.

As to `CN(N=O)C1=C(NC2CCCCC2)C(=O)c2ccccc2C1=O`, the relative % inhibition turned out to be 34.8% in test [1] (0.5 µM), 10.4% in test [1] (5 µM), 20.6% in test [2] (0.5 µM) and 38.1% in test [2] (5 µM).

On to `CCOc1cc(CNC(C)C(O)c2ccccc2)cc(Cl)c1OCC` (stereo not drawn), for which the relative % inhibition is -15.8% in test [1] (0.5 µM), -1.9% in test [1] (5 µM), 32.7% in test [2] (0.5 µM) and 74.4% in test [2] (5 µM).

Turning to `CCOc1c(Cl)cc(CNC(C)C(O)c2ccccc2)cc1OC` (stereo not drawn), the relative % inhibition in test [1] (0.5 µM) is -16.9%; in test [1] (5 µM) it was 71.9%; in test [2] (0.5 µM), -0.71%; in test [2] (5 µM) it was 31.3%.

`COc1ccc(CN2CCN(Cc3ccccc3)CC2)c(O)c1`: the relative % inhibition in test [1] (0.5 µM) was -13.8%; in test [1] (5 µM), -3.4%; in test [2] (0.5 µM), 12.2%; in test [2] (5 µM) it was 7.95%.

For `Oc1ccc(Br)cc1CN1CCN(Cc2ccc(Cl)cc2)CC1`, the relative % inhibition in test [1] (0.5 µM) turned out to be 12.1%; in test [1] (5 µM) it was 88.4%; in test [2] (0.5 µM) it was 26.8%; in test [2] (5 µM), 31%.

As to `C=CC12CCN(CC1)C(C(O)c1ccnc3ccc(OC)cc13)C2` (stereo not drawn), the relative % inhibition in test [1] (0.5 µM) amounted to 91.6%; in test [1] (5 µM) it was 75.8%; in test [2] (0.5 µM), 37.9%; in test [2] (5 µM) it was 36.1%.

For `CCCCCCc1cc(O)c2c3c(c(=O)oc2c1)CCC(C)C3` (stereo not drawn), the relative % inhibition is -14.4% in test [1] (0.5 µM), 86.1% in test [1] (5 µM), 69.5% in test [2] (0.5 µM) and 98.9% in test [2] (5 µM).
